Our source for the growth values is PubChem BioAssay (NCI).

This is part of a sample that, as a whole, favours compounds with a hit. Of some 83,000 tested, about 20% had one in any assay.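 Testing used 96-well plates and a 48-hour single-concentration exposure. Example: -40 means 40% of the starting cells died.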 A number with no mark means an inactive call. Activity calls are given as the source filed them. Rule for the calls: active = growth percent below 10; inactive = the rest.

The first test concerns A549/ATCC NSCLC. The test can be described thus: NCI-60 one-dose screen, 48 h (100 = growth as untreated, 0 = no growth, -100 = all killed). Particulars: 10 µM.
Turning to `Cc1ccc(CSc2nc(-c3ccc(F)cc3)c(C#N)c(=O)[nH]2)cc1`, the growth was 89.8%.

For `CCCn1c(O)c(N=Nc2nc(-c3cc4ccccc4oc3=O)cs2)c2cc(Br)ccc21`, the growth was 110%.

Regarding `CN1CCN(Cc2ccc(NC(=O)c3cncc(C#Cc4cnc5ccc(N[C@@H]6CCOC6)nn45)c3)cc2C(F)(F)F)CC1`, the growth was -56% (active).

On to `c1ccc(C(=C(c2ccc(OCCN3CCCCC3)cc2)c2ccc(OCCN3CCCCC3)cc2)C2CCCC2)cc1`, for which the growth is -17.9% (active).

As for `Cc1ccc(-c2cc(C(=O)N=Nc3c(O)[nH]c4ccccc34)c3ccccc3n2)cc1`, the growth is 2.51% (active).

With `N#Cc1c(NC(=O)c2ccc(C(F)(F)F)cc2)sc2c1CCC(=O)C2`, the growth is -41.9% (active).

For the compound `CCOC(=O)C1NN(c2ccc(S(N)(=O)=O)cc2)c2nc3nc(-c4cccs4)cc(-c4cccs4)c3c(=O)n21` (configuration not stated), the growth was 90.9%.

`Cc1ccc(-c2cc(C(=O)N=Nc3c(O)[nH]c4ccc(Br)cc34)c3ccccc3n2)cc1`: the growth was 85.8%.

Take `CC1(c2ccccc2)NC(=O)N(CC(=O)Nc2ccc(C(=O)/C=C/c3ccc(Cl)cc3)cc2)C1=O` (configuration not stated): the growth is 6.84% (active).

As to `O=C(N/N=C/c1ccc(-c2cccc([N+](=O)[O-])c2)o1)c1[nH]c2ccc(Br)cc2c1-c1ccccc1`, the growth was 0.801% (active).

Consider `CN(C)c1ccc(/C=C/c2nc3ccccc3c(=O)n2CC(=O)Nc2ccc(Cl)cc2)cc1`, for which the growth was 43.8%.

Regarding `CCCSc1nc(NC2CC2)c(C#N)c(-c2ccc(OC)cc2)n1`, the growth was 71.8%.

As to `C=C1CCC2C3(C)COC(c4c(F)cccc4F)OC3CCC2(C)C1CC(O)C1=CCOC1=O` (configuration not stated), the growth was 71.9%.

Take `O=C(N=Nc1c(O)[nH]c2ccc(Br)cc12)c1ccc2nc(-c3ccccc3)[nH]c2c1`: the growth is -24.6% (active).

Consider `CS(=O)(=O)Nc1ccc(-c2ccc3c(c2)ncn3-c2ccc(NC(=O)Nc3ccc(Br)cc3)cc2)cc1`, for which the growth is 12.1%.

As for `COC1=C[C@@]23CCC(=O)N2CCc2cc4c(cc2[C@H]3[C@H]1OC(=O)C(C)(C)O)OCO4`, the growth was 102%.

As to `Cc1cc(C)nc(/N=C(\N)Nc2ccc(S(=O)(=O)Nc3nc(C)cc(C)n3)cc2)n1`, the growth was 106%.

As to `CC(=O)NS(=O)(=O)c1ccc(NC(=O)CSC2=NC(c3ccccc3)C(C(C)=O)=C(C)N2)cc1` (configuration not stated), the growth was 98.1%.

On to `COc1cc2c3c(n(CCCNCCO)c(=O)c2cc1OC)-c1nc2c(cc1C3=O)OCO2`, for which the growth is 35.6%.

For the compound `C/C(=C\CC/C=C(\C)CC/C=C(\C)CC[C@@H](O)C(C)(C)O)CC/C=C(\C)CC[C@@H](O)C(C)(C)O`, the growth is 26.1%.

In the case of `C=CC(=O)Nc1nc(-c2cccc(NS(=O)(=O)c3cccc4c(N(C)C)cccc34)c2)cs1`, the growth is 19.3%.

For the compound `O=C(Nc1ccc(Cl)c(C(F)(F)F)c1)c1cncc(C#Cc2cnc3ccc(N4CCOCC4)nn23)c1`, the growth is 16.1%.

For `O=C(c1ccccc1)n1ccc(-c2cc3cc(Br)ccc3oc2=O)n1`, the growth was 33.9%.

For the compound `Clc1ccc(/C=N/Nc2ncnc3sc4c(c23)CCN(Cc2ccccc2)C4)cc1`, the growth was -53.2% (active).

For the compound `Nc1cc(-c2cccc(C(=O)NCc3ccc4c(c3)OCO4)c2)ccn1`, the growth was 99.2%.

For a further test, the system named is 786-0 renal. Described as above. The note with it: 10 µM.
With `COC(=O)CC1CC1C1Cc2c(nc(N(C)S(C)(=O)=O)nc2C(C)C)-c2ccc(F)cc21` (configuration not stated), the growth is 86%.

As for `CN1CCN(c2ccc(Nc3nc(N4CCN(S(=O)(=O)c5ccc(Cl)cc5)CC4)c4sccc4n3)cc2)CC1`, the growth is -62.9% (active).

In the case of `Cc1ccc(-c2ccc(SCC(=O)Nc3ccc(Cl)c(C(F)(F)F)c3)nn2)cc1`, the growth was 35.1%.

Take `Oc1ccc(/C=C2\CCCc3cc4ccc(O)cc4[o+]c32)c(O)c1`: the growth was 24.4%.

Consider `O=C(Nc1ccc(F)c(Cl)c1)c1cc(-c2ccc(F)cc2F)ccc1O`, for which the growth was 9.93% (active).

With `CCN1CCN(c2ccc(NC(=O)Nc3ccc4c(c3F)CCN4c3ccnc(C(=O)NC)c3)cc2C(F)(F)F)CC1`, the growth is -95.9% (active).

On to `O=C(CS(=O)(=O)c1oc(-c2ccc(Cl)cc2)nc1S(=O)(=O)c1ccccc1)N1CCCC1`, for which the growth is -44.3% (active).

`C=C(C)[C@@H]1CC[C@]2(C)[C@H](CC=C3[C@@H]4CC(C)(C)CC[C@]4(C(=O)N4CCOCC4)CC[C@]32C)[C@@]1(C)CCCN`: the growth was -79.3% (active).

With `COc1ccccc1C(=O)NNC(=O)CSc1nc2c(c(=O)[nH]1)CCCC2`, the growth was 115%.

Consider `Cc1ccc(/C(N)=N/c2sc(-c3ccccc3)nc2-c2ccccc2)cc1`, for which the growth was 76.7%.

Regarding `O=C(COc1ccc(NC(=O)Nc2ccc(Cl)cc2)cc1)N=Nc1c(O)[nH]c2ccc([N+](=O)[O-])cc12`, the growth is 53.6%.

Consider `COc1cc(/C=C/C(=O)c2cc(OC)c(OC)c(OC)c2)ccc1Oc1nc(Nc2ccc(F)cc2)nc(N(C)C)n1`, for which the growth is -94.1% (active).

Turning to `Cc1ccc(CSc2nc(-c3ccc(F)cc3)c(C#N)c(=O)[nH]2)cc1`, the growth was 100%.

On to `CCCn1c(O)c(N=Nc2nc(-c3cc4ccccc4oc3=O)cs2)c2cc(Br)ccc21`, for which the growth is 75.1%.

In the case of `CN1CCN(Cc2ccc(NC(=O)c3cncc(C#Cc4cnc5ccc(N[C@@H]6CCOC6)nn45)c3)cc2C(F)(F)F)CC1`, the growth was -77.4% (active).

For `c1ccc(C(=C(c2ccc(OCCN3CCCCC3)cc2)c2ccc(OCCN3CCCCC3)cc2)C2CCCC2)cc1`, the growth is -33.3% (active).

For the compound `Cc1ccc(-c2cc(C(=O)N=Nc3c(O)[nH]c4ccccc34)c3ccccc3n2)cc1`, the growth is 35.8%.

Take `N#Cc1c(NC(=O)c2ccc(C(F)(F)F)cc2)sc2c1CCC(=O)C2`: the growth was -8.91% (active).

Consider `CCOC(=O)C1NN(c2ccc(S(N)(=O)=O)cc2)c2nc3nc(-c4cccs4)cc(-c4cccs4)c3c(=O)n21` (configuration not stated), for which the growth was 78.7%.

With `Cc1ccc(-c2cc(C(=O)N=Nc3c(O)[nH]c4ccc(Br)cc34)c3ccccc3n2)cc1`, the growth is 88.6%.

Take `CC1(c2ccccc2)NC(=O)N(CC(=O)Nc2ccc(C(=O)/C=C/c3ccc(Cl)cc3)cc2)C1=O` (configuration not stated): the growth is -21.5% (active).

Regarding `O=C(N/N=C/c1ccc(-c2cccc([N+](=O)[O-])c2)o1)c1[nH]c2ccc(Br)cc2c1-c1ccccc1`, the growth was 5.31% (active).

Consider `CN(C)c1ccc(/C=C/c2nc3ccccc3c(=O)n2CC(=O)Nc2ccc(Cl)cc2)cc1`, for which the growth was 27.8%.

In the case of `CCCSc1nc(NC2CC2)c(C#N)c(-c2ccc(OC)cc2)n1`, the growth is 77.1%.

Regarding `C=C1CCC2C3(C)COC(c4c(F)cccc4F)OC3CCC2(C)C1CC(O)C1=CCOC1=O` (configuration not stated), the growth is 19.1%.

As to `O=C(N=Nc1c(O)[nH]c2ccc(Br)cc12)c1ccc2nc(-c3ccccc3)[nH]c2c1`, the growth is -92.9% (active).

For `CS(=O)(=O)Nc1ccc(-c2ccc3c(c2)ncn3-c2ccc(NC(=O)Nc3ccc(Br)cc3)cc2)cc1`, the growth is -13.6% (active).

On to `COC1=C[C@@]23CCC(=O)N2CCc2cc4c(cc2[C@H]3[C@H]1OC(=O)C(C)(C)O)OCO4`, for which the growth was 95.7%.

With `Cc1cc(C)nc(/N=C(\N)Nc2ccc(S(=O)(=O)Nc3nc(C)cc(C)n3)cc2)n1`, the growth is 111%.

On to `CC(=O)NS(=O)(=O)c1ccc(NC(=O)CSC2=NC(c3ccccc3)C(C(C)=O)=C(C)N2)cc1` (configuration not stated), for which the growth was 103%.

Consider `COc1cc2c3c(n(CCCNCCO)c(=O)c2cc1OC)-c1nc2c(cc1C3=O)OCO2`, for which the growth was -25.9% (active).

In the case of `C/C(=C\CC/C=C(\C)CC/C=C(\C)CC[C@@H](O)C(C)(C)O)CC/C=C(\C)CC[C@@H](O)C(C)(C)O`, the growth is 47.4%.

For the compound `C=CC(=O)Nc1nc(-c2cccc(NS(=O)(=O)c3cccc4c(N(C)C)cccc34)c2)cs1`, the growth was -82.5% (active).

With `O=C(Nc1ccc(Cl)c(C(F)(F)F)c1)c1cncc(C#Cc2cnc3ccc(N4CCOCC4)nn23)c1`, the growth is -28.5% (active).

Turning to `O=C(c1ccccc1)n1ccc(-c2cc3cc(Br)ccc3oc2=O)n1`, the growth was 16.1%.

Regarding `Clc1ccc(/C=N/Nc2ncnc3sc4c(c23)CCN(Cc2ccccc2)C4)cc1`, the growth was -84.8% (active).

For `Nc1cc(-c2cccc(C(=O)NCc3ccc4c(c3)OCO4)c2)ccn1`, the growth was 96.7%.
